For assay [1], the target named is T1, CDK9/cyclin T1 (Homo sapiens) (UniProt O60563+P50750). Conditions: at 1 µM.
In assay [2] the target is T1, CDK9/cyclin T1 (Homo sapiens). Conditions: at 10 µM.
The target in assay [3] is T2, Serine/threonine-protein kinase Chk1 (Homo sapiens) (UniProt O14757).
T2 sequence (whole entry): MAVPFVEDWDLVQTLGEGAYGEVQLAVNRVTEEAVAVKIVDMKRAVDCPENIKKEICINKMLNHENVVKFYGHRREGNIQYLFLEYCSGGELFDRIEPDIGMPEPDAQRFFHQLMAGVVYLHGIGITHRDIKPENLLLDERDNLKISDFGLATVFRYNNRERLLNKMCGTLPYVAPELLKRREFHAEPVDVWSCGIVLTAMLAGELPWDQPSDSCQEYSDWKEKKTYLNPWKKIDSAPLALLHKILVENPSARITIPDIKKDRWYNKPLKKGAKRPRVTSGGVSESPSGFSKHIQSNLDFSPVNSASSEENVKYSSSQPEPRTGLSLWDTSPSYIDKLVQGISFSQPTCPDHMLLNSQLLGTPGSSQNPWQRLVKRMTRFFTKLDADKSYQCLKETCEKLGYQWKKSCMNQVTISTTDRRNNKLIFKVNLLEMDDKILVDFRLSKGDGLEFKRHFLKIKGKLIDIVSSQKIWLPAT
Conditions: at 1 µM.

The target of assay [4] is T2, Serine/threonine-protein kinase Chk1 (Homo sapiens). Conditions: at 10 µM.
Assay [5] has as its target Serine/threonine-protein kinase Chk2 (Homo sapiens) (UniProt O96017). Particulars: at 1 µM.
For assay [6] the target is unchanged. Particulars: at 10 µM.
Assay [7] addresses Casein kinase I isoform gamma-1 (Homo sapiens) (UniProt Q9HCP0). Particulars: at 1 µM.
The target is the same in assay [8]. Particulars: at 10 µM.
For assay [9], the target named is Casein kinase I isoform delta (Homo sapiens) (UniProt P48730). Conditions: at 1 µM.
Sequence of Casein kinase I isoform delta (Homo sapiens) (P48730 whole entry, looked up, canonical isoform): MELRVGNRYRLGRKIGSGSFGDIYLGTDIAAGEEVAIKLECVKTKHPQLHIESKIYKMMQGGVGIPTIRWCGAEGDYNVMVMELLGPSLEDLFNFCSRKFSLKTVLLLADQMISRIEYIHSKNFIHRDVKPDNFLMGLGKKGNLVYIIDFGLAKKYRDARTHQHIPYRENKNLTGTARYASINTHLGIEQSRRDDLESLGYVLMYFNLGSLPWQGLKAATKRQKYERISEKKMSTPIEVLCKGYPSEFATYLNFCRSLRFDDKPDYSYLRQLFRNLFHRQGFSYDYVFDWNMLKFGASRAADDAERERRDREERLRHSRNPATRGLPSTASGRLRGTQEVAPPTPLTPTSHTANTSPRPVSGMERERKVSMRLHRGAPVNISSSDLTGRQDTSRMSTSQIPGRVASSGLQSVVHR
For assay [10] the target is unchanged. Particulars: at 10 µM.
For assay [11], the target named is T3, Casein kinase II (Homo sapiens) (UniProt P67870+P68400+P19784). Particulars: at 1 µM.
T3 sequence (P19784 whole entry, looked up): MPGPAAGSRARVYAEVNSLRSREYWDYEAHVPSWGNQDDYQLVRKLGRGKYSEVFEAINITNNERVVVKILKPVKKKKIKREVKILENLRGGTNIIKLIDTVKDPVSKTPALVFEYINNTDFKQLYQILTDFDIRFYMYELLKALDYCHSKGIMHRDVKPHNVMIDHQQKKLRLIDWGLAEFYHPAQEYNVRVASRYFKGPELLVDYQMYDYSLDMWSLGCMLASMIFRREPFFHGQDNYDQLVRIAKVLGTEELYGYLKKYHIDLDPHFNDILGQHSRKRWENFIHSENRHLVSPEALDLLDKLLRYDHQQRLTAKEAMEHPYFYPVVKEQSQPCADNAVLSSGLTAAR
T3 sequence (P67870 whole entry, looked up): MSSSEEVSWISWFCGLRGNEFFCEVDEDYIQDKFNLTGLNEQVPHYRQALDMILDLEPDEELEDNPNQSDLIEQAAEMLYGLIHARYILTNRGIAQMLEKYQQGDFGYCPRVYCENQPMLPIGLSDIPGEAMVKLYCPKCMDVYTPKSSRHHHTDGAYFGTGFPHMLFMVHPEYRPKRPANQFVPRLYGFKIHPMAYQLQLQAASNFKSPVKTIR
T3 sequence (P68400 whole entry, looked up): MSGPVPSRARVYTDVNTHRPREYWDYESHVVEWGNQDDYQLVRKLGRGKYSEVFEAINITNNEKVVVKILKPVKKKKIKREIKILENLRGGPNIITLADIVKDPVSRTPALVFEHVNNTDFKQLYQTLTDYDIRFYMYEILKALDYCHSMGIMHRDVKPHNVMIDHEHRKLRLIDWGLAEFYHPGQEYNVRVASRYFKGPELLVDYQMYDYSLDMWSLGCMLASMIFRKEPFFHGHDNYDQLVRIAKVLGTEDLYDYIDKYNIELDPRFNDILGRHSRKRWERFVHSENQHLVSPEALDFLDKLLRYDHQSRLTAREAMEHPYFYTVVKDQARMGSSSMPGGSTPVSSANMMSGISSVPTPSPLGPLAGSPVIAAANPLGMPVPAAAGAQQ
In assay [12] the target is T3, Casein kinase II (Homo sapiens). Conditions: at 10 µM.
Assay [13] has as its target Casein kinase II subunit alpha' (Homo sapiens) (UniProt P19784). Particulars: at 1 µM.
The target is the same in assay [14]. Conditions: at 10 µM.
The target in assay [15] is Dual specificity protein kinase CLK2 (Homo sapiens) (UniProt P49760). Particulars: at 1 µM.
Sequence of Dual specificity protein kinase CLK2 (Homo sapiens) (P49760 whole entry, looked up): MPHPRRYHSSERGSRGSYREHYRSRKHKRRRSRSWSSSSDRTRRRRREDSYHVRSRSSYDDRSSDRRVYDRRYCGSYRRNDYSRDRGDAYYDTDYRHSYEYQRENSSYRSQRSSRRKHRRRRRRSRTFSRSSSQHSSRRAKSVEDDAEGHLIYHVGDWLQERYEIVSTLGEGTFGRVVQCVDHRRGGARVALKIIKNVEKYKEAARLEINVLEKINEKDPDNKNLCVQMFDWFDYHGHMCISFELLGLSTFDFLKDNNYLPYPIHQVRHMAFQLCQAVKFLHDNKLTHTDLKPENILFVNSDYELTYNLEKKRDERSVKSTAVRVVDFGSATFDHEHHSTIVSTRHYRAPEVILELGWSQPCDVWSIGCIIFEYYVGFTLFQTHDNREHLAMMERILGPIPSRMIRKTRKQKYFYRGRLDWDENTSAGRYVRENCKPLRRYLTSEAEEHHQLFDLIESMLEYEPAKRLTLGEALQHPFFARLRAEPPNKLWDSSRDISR
Assay [16] shares this target. Particulars: at 10 µM.
Assay [17] deals with Dual specificity protein kinase CLK3 (Homo sapiens) (UniProt P49761). Particulars: at 1 µM.
Sequence of Dual specificity protein kinase CLK3 (Homo sapiens) (P49761 whole entry, looked up): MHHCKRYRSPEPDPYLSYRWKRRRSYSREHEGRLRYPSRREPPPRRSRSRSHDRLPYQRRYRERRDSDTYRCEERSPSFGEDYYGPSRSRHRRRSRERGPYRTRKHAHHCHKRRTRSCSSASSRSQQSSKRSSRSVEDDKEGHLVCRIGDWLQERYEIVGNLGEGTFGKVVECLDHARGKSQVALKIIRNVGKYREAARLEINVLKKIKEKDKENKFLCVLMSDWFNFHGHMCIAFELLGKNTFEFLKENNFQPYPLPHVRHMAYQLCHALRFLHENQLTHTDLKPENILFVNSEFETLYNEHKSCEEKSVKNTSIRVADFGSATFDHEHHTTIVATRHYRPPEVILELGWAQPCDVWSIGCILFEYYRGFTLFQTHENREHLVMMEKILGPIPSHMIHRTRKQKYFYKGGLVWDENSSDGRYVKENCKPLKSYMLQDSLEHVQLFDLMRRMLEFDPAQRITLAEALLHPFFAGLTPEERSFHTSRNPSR
The target is the same in assay [18]. Conditions: at 10 µM.
In assay [19] the target is Tyrosine-protein kinase CSK (Homo sapiens) (UniProt P41240). Conditions: at 1 µM.
Sequence of Tyrosine-protein kinase CSK (Homo sapiens) (P41240 2-450 limits assumed): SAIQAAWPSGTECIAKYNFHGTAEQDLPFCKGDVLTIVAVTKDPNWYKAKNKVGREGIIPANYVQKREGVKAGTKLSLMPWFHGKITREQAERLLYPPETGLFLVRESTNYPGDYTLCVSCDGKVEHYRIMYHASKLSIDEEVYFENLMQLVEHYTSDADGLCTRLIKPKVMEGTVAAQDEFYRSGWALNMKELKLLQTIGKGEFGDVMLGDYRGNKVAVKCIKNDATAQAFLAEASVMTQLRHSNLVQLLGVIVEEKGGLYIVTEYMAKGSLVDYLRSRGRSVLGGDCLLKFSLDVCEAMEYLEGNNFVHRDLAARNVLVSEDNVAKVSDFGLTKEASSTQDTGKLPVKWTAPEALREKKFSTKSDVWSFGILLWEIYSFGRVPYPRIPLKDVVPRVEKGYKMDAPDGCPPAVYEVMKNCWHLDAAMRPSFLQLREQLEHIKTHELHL
Assay [20] has the same target. Conditions: at 10 µM.

For 14 compounds, residual activity results are on record in ChEMBL document CHEMBL2218924, “A broad activity screen in support of a chemogenomic map for kinase signalling research and drug discovery” (Biochem J, 2013).

Sequence of Casein kinase II subunit alpha' (Homo sapiens) (P19784 whole entry, looked up): as the sequence (P19784 whole entry, looked up) above
Sequence of Casein kinase I isoform gamma-1 (Homo sapiens) (Q9HCP0 whole entry, looked up, canonical isoform): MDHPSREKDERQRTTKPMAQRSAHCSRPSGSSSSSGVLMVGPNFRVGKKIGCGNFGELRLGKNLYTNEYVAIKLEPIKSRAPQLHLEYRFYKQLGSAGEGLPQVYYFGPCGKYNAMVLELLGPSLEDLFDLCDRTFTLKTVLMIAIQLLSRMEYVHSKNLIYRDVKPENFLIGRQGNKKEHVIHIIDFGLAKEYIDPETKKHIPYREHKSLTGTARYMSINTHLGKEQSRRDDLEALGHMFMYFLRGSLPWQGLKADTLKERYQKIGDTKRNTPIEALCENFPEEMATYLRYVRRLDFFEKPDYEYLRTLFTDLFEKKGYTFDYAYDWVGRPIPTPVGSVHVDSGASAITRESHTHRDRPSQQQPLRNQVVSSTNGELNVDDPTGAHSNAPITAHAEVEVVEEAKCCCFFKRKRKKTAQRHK
Sequence of Serine/threonine-protein kinase Chk2 (Homo sapiens) (O96017 whole entry): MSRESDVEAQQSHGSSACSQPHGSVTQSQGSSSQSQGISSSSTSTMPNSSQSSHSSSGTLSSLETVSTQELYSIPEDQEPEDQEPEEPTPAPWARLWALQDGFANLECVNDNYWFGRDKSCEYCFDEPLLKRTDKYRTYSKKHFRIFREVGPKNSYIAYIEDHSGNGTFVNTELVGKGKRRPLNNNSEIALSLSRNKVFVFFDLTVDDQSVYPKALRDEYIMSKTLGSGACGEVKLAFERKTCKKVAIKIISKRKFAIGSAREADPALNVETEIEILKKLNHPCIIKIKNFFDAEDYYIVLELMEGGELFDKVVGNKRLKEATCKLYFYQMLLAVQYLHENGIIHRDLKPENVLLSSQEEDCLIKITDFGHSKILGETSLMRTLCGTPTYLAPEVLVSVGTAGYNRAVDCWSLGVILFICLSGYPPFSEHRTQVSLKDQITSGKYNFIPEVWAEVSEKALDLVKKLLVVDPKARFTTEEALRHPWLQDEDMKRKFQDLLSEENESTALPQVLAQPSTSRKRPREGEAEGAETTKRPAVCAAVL

In general, residual activity refers to the signal under treatment as a percentage of the control signal. Regarding `CC(C)c1nn(-c2c(Cl)cccc2Cl)c2nc(Cc3ccc(OCCO)cc3)[nH]c(=O)c12`, the residual activity in assay [1] came to 2%; in assay [2], 0%; in [3], 93%; in assay [4], 95%; in assay [5] it was 91%; in assay [6], 80%. Besides, the residual activity in assay [7] worked out at 74%; in assay [8], 89%; in [9], 79%; in assay [10] it was 53%; in [11], 100%; in assay [12] it was 96%. Further, the residual activity was 108% in assay [13]; 94% in assay [14]; 38% in assay [15]; 48% in assay [16]; 77% in [17]; 59% in assay [18]. The figures for the residual activity in [19] and in [20] were 123% and 106%, respectively.

For `CCCCc1c(-c2ccc(OC)cc2)[nH]c2nccnc12`, the residual activity in assay [1] is 10%; in assay [2], 17%; in [5], 44%; in assay [6] it was 11%; in assay [7] it was 79%; in assay [8], 77%. For the same compound, the residual activity in [9] came to 85%; in assay [10], 73%; in assay [13], 111%; in assay [15], 78%; in assay [17] it was 85%; in assay [18], 73%.

`COc1cc2nccc(Oc3ccc(NC(=O)Nc4cc(C)on4)c(Cl)c3)c2cc1OC`: the residual activity was 72% in assay [2]; 79% in assay [5]; 30% in assay [6]; 99% in assay [16]; 80% in assay [17]; 4% in assay [18]. The residual activity was 72% in assay [19] and 35% in assay [20].

With `O=C(NC(NC(=S)Nc1ccc(F)c([N+](=O)[O-])c1)C(Cl)(Cl)Cl)C(c1ccccc1)c1ccccc1` (stereo not given), the residual activity in assay [1] was 101%; in assay [2], 95%; in assay [6] it was 82%; in [7], 94%; in assay [8], 55%; in assay [9] it was 45%. Besides, the residual activity in assay [10] came out at 64%; in [12], 85%; in assay [17] it was 94%; in [18], 84%; in [19], 95%; in assay [20], 101%.

Take `NC(=O)c1cccc(-c2cc(Nc3ccc(OC(F)(F)F)cc3)ncn2)c1`: the residual activity was determined as 69% in assay [2]; 99% in assay [3]; 96% in [4]; 95% in assay [5]; 87% in assay [6]; 94% in [7]. The residual activity in [8] came to 63%; in assay [9], 90%; in assay [10] it was 74%; in assay [11], 99%; in assay [12], 97%; in [17], 97%.

Consider `COc1cc2ncnc(Nc3cccc(Cl)c3)c2cc1OC`, for which the residual activity turned out to be 71% in [2]; 89% in [4]; 79% in assay [5]; 42% in assay [6]; 100% in assay [7]; 81% in assay [8]. The residual activity in assay [9] was 87%; in [10] it was 62%; in assay [13], 128%; in assay [14], 102%; in [15], 110%; in assay [16], 74%. Further, the figures for the residual activity in assay [18], in [19] and in assay [20] were 84%, 111% and 80%, respectively.

In the case of `COc1ccc(Cl)cc1NC(=O)Nc1cc(C)nc2ccccc12`, the residual activity is 86% in assay [3]; 81% in [4]; 85% in [5]; 94% in assay [7]; 100% in assay [8]; 94% in assay [11].

As for `NC(=O)c1ccc(-c2nc(-c3ccc4c(c3)OCCO4)c(-c3ccccn3)[nH]2)cc1`, the residual activity in [5] came out at 92%; in [6], 81%; in assay [7], 82%; in [8], 83%; in assay [9] it was 17%; in assay [10], 2%. Besides, the residual activity in assay [11] was 95%; in assay [12], 97%; in assay [17], 81%; in assay [18], 76%; in assay [19] it was 119%; in assay [20], 91%.

Consider `O=S(=O)(c1cccc2cnccc12)N1CCCNCC1`, for which the residual activity in [1] is 81%; in assay [2] it was 29%; in [6], 54%; in assay [7], 124%; in [8] it was 100%; in [18], 81%.

Regarding `CSc1nc(-c2ccc(F)cc2)c(-c2ccnc(NC(C)c3ccccc3)c2)[nH]1` (stereo not given), the residual activity came to 96% in assay [1]; 95% in assay [3]; 78% in assay [4]; 5% in [5]; 3% in [6]; 62% in assay [7]. The residual activity was found to be 11% in [8]; 35% in [9]; 9% in [10]; 99% in assay [11]; 99% in [12]; 89% in [16]. The residual activity was found to be 84% in assay [17], 86% in assay [18], 102% in [19] and 84% in assay [20].

Take `Nc1nccc(-c2c(-c3ccc(F)cc3)ncn2C2CCNCC2)n1`: the residual activity was 72% in [7]; 21% in [8]; 60% in [14]; 69% in [15]; 30% in [16]; 68% in assay [18].

With `N#Cc1c(NC(=O)c2cccc3ccccc23)sc2c1CCCC2`, the residual activity in assay [1] worked out at 99%; in assay [2], 100%; in assay [6] it was 76%; in [9], 83%; in [10] it was 77%; in assay [11], 97%. The residual activity was found to be 99% in assay [12]; 99% in [16]; 77% in assay [17]; 87% in assay [18]; 99% in assay [20].

Take `O=C(CCCc1ccc(-c2ccccc2F)cc1)Nc1ccc(O)cc1`: the residual activity in [1] worked out at 104%; in [3] it was 93%; in assay [4], 108%; in assay [5], 91%; in assay [6], 72%; in assay [7], 107%. In addition, the residual activity in assay [8] stood at 102%; in assay [9], 98%; in assay [10], 92%; in [11], 92%; in assay [12] it was 97%; in assay [13], 106%. The residual activity in [14] turned out to be 102%; in [17], 92%; in [18], 89%; in assay [19], 104%; in assay [20], 107%.

As to `O=C1NC(=O)C(c2cn(CCCO)c3ncccc23)=C1c1cnccn1`, the residual activity was 89% in assay [1]; 82% in assay [2]; 88% in [5]; 79% in assay [6]; 93% in assay [7]; 90% in assay [8]. Moreover, the residual activity in assay [9] worked out at 79%; in assay [10] it was 79%; in assay [11], 76%; in [12], 66%; in assay [13] it was 57%; in assay [14], 52%. In addition, the residual activity in [15] was 52%; in assay [16], 36%; in [17], 74%; in assay [18] it was 78%; in assay [20], 97%.
